What all share (parameters): scale not given: direction of the effect not stated beside the values
In experiment [1] the target is Protein translocase subunit SecA (Escherichia coli (strain K12)) (UniProt P10408). Briefly: Assay to Identify E. coli SecA ATPase Inhibitors. The settings on record: 30 µM. Format: functional.
Experiment [2] has as its target T1, Ubiquitin-activating enzyme e1, putative (Leishmania donovani (strain BPK282A1)) (UniProt E9BSI1).
T1 sequence (whole entry): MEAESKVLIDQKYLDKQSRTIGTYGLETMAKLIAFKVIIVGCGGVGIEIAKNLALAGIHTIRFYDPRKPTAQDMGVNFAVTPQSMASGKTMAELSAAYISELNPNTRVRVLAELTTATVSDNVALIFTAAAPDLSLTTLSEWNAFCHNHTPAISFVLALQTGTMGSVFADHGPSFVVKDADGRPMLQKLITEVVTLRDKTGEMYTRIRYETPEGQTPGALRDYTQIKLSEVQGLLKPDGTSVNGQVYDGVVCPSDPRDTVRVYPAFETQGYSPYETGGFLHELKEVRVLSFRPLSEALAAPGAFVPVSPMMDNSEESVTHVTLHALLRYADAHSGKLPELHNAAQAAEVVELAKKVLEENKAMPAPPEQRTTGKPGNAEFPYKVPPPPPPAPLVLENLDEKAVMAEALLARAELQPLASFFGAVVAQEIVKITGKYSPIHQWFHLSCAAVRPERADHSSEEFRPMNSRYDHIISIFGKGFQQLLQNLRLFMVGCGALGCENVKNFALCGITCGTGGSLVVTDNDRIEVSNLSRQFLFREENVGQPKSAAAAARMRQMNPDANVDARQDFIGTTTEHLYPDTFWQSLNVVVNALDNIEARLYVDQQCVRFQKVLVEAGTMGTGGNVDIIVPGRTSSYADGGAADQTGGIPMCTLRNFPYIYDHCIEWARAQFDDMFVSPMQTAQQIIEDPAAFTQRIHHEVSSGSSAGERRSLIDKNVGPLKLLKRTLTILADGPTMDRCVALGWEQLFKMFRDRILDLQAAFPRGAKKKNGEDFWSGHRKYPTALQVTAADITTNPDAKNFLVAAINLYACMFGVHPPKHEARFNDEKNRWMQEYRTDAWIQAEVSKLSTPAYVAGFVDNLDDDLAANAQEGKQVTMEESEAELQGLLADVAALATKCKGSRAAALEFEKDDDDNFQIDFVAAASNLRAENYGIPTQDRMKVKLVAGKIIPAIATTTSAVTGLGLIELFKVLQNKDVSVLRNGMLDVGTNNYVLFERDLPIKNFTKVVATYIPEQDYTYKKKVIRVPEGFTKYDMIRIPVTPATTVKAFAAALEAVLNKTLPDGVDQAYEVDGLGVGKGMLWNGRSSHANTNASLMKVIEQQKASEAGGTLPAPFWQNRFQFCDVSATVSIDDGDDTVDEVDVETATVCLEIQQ
Briefly: Leishmania donovani Ubiquitin Activating Enzyme (LdE1). The format is functional. As to conditions: 30 µM.

Experiment [3] addresses AMP-activated protein kinase, AMPK (Homo sapiens) (UniProt P54646+O43741+P54619+Q9UGJ0+Q9Y478+Q13131+Q9UGI9). Briefly: AMP-dependent Kinase enzyme assay. An in vitro enzyme assay that detects ADP turnover that is directly proportional to AMPK activity. This uses naive AMPK that is activated during the assay with MK-8722. The format is functional. As to conditions: 30 µM.

Experiment [4] has as its target Sialic acid-binding Ig-like lectin 9 (Homo sapiens) (UniProt Q9Y336). Briefly: Hs-Siglec9 ALPHAscreen SOP 20170721. As to conditions: 10 µM. A general note: In Alpha technology, singlet oxygen from a donor bead excites a nearby acceptor bead.
The test system of experiment [5] is Trypanosoma cruzi. Briefly: Trypanosoma cruzi phosphomannomutase and mannose-1-phosphate guanylyltransferase assay. The format is functional. The settings on record: 10 µM.
Experiment [6] concerns the target T2, Arginase-2, mitochondrial (Homo sapiens) (UniProt P78540).
T2 sequence (whole entry): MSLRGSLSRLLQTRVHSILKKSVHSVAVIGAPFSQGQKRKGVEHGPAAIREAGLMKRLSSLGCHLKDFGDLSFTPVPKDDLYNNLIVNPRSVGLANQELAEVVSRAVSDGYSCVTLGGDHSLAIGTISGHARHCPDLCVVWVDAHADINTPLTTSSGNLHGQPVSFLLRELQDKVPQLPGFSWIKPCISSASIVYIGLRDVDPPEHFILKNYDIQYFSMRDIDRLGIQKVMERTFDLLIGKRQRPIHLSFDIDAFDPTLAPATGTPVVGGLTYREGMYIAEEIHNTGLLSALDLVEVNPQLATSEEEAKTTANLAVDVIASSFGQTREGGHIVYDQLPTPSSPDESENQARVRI
Briefly: in vitro enzyme assay to detect the production of urea directly proportional to the activity of Arginase II. Note: in the data most compounds retested in dose-response had high values. The settings on record: 33.3 µM. Format: functional.

The target in experiment [7] is T3, Proteasome subunit beta (Trypanosoma cruzi) (UniProt O96673).
T3 sequence (whole entry): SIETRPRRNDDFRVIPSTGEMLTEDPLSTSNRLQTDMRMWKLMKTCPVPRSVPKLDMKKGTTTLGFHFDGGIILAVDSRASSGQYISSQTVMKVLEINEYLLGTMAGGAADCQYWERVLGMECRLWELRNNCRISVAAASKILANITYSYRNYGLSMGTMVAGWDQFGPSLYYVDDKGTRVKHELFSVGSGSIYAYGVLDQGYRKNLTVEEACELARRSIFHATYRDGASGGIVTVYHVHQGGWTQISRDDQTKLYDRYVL
Briefly: Trypanosoma cruzi proteasome chymotrypsin-like activity (TcProtChymo) assay. Note: in the data most compounds retested in dose-response had high values. Format: functional. As to conditions: 9.37 µM.

The species entered for experiment [8] is Homo sapiens. Briefly: To identify inhibition of the IFN signalling (Jak-Stat) pathway via expression of an eGFP reporter gene under the control of an IFN-stimulated response element (ISRE) containing MxA promoter. The settings on record: 30 µM. The format is functional. In general terms: In a reporter assay the amount or activity of a reporter protein is the signal.

Experiment [9] deals with T4, Tyrosyl-tRNA synthetase, putative (Trypanosoma cruzi (strain CL Brener)) (UniProt Q4DSP6).
T4 sequence (whole entry): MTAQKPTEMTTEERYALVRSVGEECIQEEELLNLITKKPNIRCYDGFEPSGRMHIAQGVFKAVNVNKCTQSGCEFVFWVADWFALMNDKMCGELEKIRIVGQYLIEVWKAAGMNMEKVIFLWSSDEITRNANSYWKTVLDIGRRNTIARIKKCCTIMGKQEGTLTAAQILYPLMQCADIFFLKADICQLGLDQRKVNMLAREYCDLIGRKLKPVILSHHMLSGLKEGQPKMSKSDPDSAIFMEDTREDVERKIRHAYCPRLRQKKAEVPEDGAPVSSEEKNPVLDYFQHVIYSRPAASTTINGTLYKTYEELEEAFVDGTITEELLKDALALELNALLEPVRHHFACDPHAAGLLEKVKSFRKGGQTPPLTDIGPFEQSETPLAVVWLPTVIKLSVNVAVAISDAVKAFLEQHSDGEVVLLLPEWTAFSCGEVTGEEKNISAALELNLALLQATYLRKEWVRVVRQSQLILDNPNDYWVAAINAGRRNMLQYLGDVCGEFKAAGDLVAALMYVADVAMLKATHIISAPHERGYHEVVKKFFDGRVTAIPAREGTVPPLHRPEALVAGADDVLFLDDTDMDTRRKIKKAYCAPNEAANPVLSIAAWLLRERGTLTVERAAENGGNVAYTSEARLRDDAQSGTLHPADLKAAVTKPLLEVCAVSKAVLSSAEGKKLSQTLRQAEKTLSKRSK
Briefly: Trypanosoma cruzi tyrosyl tRNA synthetase (TcYRS) _High Tyrosine SOP. Note: in the data most compounds retested in dose-response had high values. The format is functional. As to conditions: 30 µM.

For experiment [10], the target named is T4, Tyrosyl-tRNA synthetase, putative (Trypanosoma cruzi (strain CL Brener)). Briefly: Trypanosoma cruzi tyrosyl tRNA synthetase (TcYRS) SOP. The format is functional. The settings on record: 30 µM.
Experiment [11] deals with Chromo domain-containing protein 1 (Saccharomyces cerevisiae (strain ATCC 204508 / S288c) (Baker's yeast)) (UniProt P32657). Briefly: ScCHD-1 Enzyme Inhibition Assay. Note: in the data most compounds retested in dose-response had high values. Format: functional. The settings on record: 30 µM.
Chain of Chromo domain-containing protein 1 (Saccharomyces cerevisiae (strain ATCC 204508 / S288c) (Baker's yeast)) (P32657 whole entry, the tested form may be a part): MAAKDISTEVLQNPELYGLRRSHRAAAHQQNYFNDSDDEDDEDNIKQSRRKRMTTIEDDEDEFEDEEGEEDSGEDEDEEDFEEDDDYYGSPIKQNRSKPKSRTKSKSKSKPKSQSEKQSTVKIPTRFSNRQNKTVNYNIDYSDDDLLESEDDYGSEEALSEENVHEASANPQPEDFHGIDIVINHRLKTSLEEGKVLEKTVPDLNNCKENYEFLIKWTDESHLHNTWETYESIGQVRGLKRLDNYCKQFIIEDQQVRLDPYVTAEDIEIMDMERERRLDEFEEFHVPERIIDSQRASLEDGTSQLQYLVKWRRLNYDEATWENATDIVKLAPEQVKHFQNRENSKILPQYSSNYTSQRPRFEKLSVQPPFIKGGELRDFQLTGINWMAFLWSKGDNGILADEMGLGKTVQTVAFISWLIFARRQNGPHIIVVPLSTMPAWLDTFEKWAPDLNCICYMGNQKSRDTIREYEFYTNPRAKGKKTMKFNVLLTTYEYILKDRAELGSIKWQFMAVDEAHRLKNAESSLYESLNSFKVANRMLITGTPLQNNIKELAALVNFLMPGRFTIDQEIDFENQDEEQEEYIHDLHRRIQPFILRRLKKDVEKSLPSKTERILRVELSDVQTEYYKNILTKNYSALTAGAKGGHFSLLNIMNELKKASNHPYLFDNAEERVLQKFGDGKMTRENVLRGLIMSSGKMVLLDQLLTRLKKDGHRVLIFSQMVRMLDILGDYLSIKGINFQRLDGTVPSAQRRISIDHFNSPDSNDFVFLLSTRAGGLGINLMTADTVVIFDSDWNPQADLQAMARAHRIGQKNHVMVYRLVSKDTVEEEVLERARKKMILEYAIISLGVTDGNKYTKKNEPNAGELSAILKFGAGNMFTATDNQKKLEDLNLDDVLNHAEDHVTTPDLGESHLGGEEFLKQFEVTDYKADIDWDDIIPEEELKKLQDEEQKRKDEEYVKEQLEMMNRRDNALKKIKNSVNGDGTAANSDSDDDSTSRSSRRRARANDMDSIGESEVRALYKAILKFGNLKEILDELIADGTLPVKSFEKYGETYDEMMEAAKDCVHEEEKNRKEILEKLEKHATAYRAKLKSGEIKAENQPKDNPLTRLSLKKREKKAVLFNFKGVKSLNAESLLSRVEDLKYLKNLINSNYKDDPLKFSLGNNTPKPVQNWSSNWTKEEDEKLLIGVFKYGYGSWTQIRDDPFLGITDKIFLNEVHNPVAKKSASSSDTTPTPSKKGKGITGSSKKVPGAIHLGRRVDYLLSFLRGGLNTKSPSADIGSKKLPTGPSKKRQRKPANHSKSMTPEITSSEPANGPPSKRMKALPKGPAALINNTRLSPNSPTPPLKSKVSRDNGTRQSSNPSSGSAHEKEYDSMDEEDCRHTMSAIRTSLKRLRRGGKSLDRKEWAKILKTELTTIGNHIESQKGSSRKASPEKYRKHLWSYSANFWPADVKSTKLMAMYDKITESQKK

For eleven compounds, Percent Effect results are on record in ChEMBL document CHEMBL3988442, “University of Dundee, Small-Polar-MMV Screening Library” (2021).

For some of these results: Potency and affinity values are given separately.

Chain of Sialic acid-binding Ig-like lectin 9 (Homo sapiens) (Q9Y336 whole entry): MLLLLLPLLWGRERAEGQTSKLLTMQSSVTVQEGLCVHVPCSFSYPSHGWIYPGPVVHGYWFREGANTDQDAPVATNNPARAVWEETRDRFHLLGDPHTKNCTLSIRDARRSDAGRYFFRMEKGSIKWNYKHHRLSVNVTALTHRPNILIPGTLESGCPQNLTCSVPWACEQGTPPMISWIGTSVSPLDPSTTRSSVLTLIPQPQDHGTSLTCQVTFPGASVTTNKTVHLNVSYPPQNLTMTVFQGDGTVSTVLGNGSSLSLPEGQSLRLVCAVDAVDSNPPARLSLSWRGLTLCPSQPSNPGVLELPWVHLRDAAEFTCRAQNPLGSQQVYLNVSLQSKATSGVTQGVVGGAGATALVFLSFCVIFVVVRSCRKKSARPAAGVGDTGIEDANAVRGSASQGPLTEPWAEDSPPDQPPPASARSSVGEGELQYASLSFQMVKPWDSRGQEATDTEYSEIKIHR
Chain of Protein translocase subunit SecA (Escherichia coli (strain K12)) (P10408 whole entry): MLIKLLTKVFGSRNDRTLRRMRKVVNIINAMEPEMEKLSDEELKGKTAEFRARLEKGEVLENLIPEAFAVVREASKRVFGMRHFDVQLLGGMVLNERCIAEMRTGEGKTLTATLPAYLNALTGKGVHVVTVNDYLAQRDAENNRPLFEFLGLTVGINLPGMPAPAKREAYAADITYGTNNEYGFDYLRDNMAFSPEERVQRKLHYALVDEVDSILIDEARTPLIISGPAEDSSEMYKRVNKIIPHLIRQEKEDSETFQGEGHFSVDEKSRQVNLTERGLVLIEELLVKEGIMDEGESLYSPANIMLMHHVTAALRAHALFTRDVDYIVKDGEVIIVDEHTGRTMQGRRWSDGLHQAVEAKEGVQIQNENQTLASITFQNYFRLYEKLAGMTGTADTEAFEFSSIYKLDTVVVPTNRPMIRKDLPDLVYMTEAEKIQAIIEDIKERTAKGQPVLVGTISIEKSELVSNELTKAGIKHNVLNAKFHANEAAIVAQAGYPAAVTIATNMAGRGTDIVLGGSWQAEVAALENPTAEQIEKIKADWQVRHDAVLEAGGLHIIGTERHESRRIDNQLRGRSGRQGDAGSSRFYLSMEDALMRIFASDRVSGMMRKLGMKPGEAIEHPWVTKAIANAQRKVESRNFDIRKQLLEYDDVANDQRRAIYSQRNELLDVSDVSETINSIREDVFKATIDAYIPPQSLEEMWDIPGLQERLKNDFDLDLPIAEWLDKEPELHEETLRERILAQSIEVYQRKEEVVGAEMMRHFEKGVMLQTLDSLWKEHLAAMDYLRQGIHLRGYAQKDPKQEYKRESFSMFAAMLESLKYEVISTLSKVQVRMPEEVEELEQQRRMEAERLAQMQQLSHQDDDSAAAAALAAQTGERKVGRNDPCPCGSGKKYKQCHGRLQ

As for `CC(Cn1cccn1)NC(=O)NCCc1cnn(C)c1` (stereo unspecified), the Percent Effect in experiment [1] is 1.95%; in [2], 2.53%; in experiment [3] it was -9%; in experiment [4] it was -14.8%; in experiment [5], -9.91%; in experiment [6], 0.38%. The Percent Effect in experiment [7] is 10.7%; in experiment [8], 24.5%; in experiment [9], 5.42%; in experiment [10] it was 8.86%; in experiment [11] it was -3.48%.
As to `Cn1c(CN2CCOC(c3nc(C(C)(C)C)n[nH]3)C2)nnc1C1CC1` (stereo unspecified), the Percent Effect in experiment [1] was -7.68%; in experiment [2], -26%; in experiment [3], -4.74%; in experiment [4] it was -20.2%; in [5] it was 7.35%; in experiment [6], -8.63%. The Percent Effect in experiment [7] is 4.93%; in experiment [8], -6.09%; in experiment [9], 3.81%; in experiment [10] it was 18.8%; in [11], -22.6%.
For the compound `O=C(NCCOc1ncc(Cl)cc1Cl)c1ccncc1`, the Percent Effect in [1] is -9.07%; in [2], 0%; in experiment [3], 3.95%; in experiment [4] it was 4.2%; in experiment [5], -5.27%; in [6], -1.67%. Besides, the Percent Effect was 9.72% in experiment [7]; 14.8% in experiment [8]; 7.92% in experiment [9]; 8.54% in [10]; -3.07% in [11].
In the case of `Cc1ccc(CN2CCC3(C2)C(=O)N(CC(C)C)c2ccccc23)s1` (stereo unspecified), the Percent Effect in experiment [1] was -1.13%; in experiment [2], -16.2%; in experiment [3], -0.146%; in experiment [4] it was 1.8%; in experiment [5], -6.25%; in experiment [6] it was 3.75%. Further, the Percent Effect was 7.02% in experiment [7]; 7.39% in [8]; 10.9% in experiment [9]; 13.4% in experiment [10]; -7.96% in experiment [11].
Consider `CNC(=O)C(C)(C)NC(=O)c1cc(OCC2CCC2)cc(C(=O)OC)c1`, for which the Percent Effect in experiment [1] was -0.888%; in experiment [2], 11%; in experiment [3] it was 28.1%; in [4] it was -1.12%; in [5], 2.35%; in experiment [6], 15.9%. The Percent Effect in experiment [7] was 12.6%; in experiment [8], 31.3%; in [9], 6.45%; in experiment [10], 15%; in [11], -3.04%.
As to `Cc1ccc(C#N)c(N2CCC(c3nccn3CCN(C)C)CC2)n1`, the Percent Effect in experiment [1] was -4.49%; in [2] it was 2.67%; in experiment [3], 1.54%; in [4], 4.68%; in [5] it was -3.6%; in experiment [6], -2.08%. In addition, the Percent Effect is 11.7% in experiment [7]; 12.9% in experiment [8]; 7.1% in [9]; 11.1% in experiment [10]; -8.91% in experiment [11].
Turning to `Cc1nc(C)n(CC2CN(Cc3cccnc3)CCO2)n1` (stereo unspecified), the Percent Effect in experiment [1] was -3.52%; in experiment [2], 21.1%; in [3], -7.06%; in experiment [4], -5.07%; in [5], -2.33%; in experiment [6], 2.52%. Besides, the Percent Effect is 6.85% in experiment [7]; -13.4% in experiment [8]; 9.36% in [9]; 23.5% in [10]; -5.32% in experiment [11].
Take `CCOc1ncccc1C(=O)NCCN(CC)C1CC1`: the Percent Effect in [1] is -6.27%; in experiment [2], 3.8%; in [3] it was 1.07%; in experiment [4], -1.89%; in experiment [5] it was -0.103%; in experiment [6], 5.38%. Besides, the Percent Effect was 8.75% in experiment [7]; 5.7% in experiment [8]; 1.04% in experiment [9]; 0% in experiment [10]; -23.1% in [11].
Regarding `O=C(c1nc(-c2ccc3cc[nH]c3c2)no1)N1CCCC1`, the Percent Effect was -4.98% in experiment [1]; -12% in experiment [2]; 2.17% in [3]; 2.62% in [4]; 5.11% in experiment [5]; -3.7% in experiment [6]. Besides, the Percent Effect was 11.7% in experiment [7]; -6.53% in experiment [8]; 0% in experiment [9]; -2.56% in [10]; -3.18% in [11].
As to `Cc1ccc2nc(C3CCN(CCO)CC3)nn2c1`, the Percent Effect is 1.65% in [1]; 10.7% in experiment [2]; 6.44% in experiment [3]; 9.27% in [4]; -2.51% in experiment [5]; -59.7% in experiment [6]. The Percent Effect in experiment [7] was 4.79%; in experiment [8], 23.1%; in experiment [9], 2.08%; in experiment [10], 10%; in [11] it was -0.68%.
Take `O=C(Nc1ccccn1)C1=NN(c2ccccc2)C(=O)CN1`: the Percent Effect in [1] was 0.648%; in experiment [2], 25.3%; in experiment [3], -3.03%; in experiment [4], -13.4%; in experiment [5], 1.6%; in experiment [6] it was -5.32%. The Percent Effect in experiment [7] is 11.9%; in [8] it was 9.82%; in experiment [9], 6.4%; in experiment [10] it was 24.1%; in [11] it was -12.2%.
